Laboratory results reported in PMC13494018.
A number with no mark means an inactive call. No rule for the calls is given here.

B1: d4r4_design_ppi_269_dldesign_0_cycle0_af2pred (protein)
chain: SVEEAKKKNLKIAEEAIKLAEEVAKELEKNEKYKEKAEEFKKKAKELKELKKKGEEDALDATLAGVYGKRLKKKAEEEKKKLEEE
B2: d4r4_design_ppi_373_dldesign_0_cycle0_af2pred (protein)
chain: AARAAAQKEAVALMAEAAEKAAEKAKKTSVAAEAFRAATKAAQAAASGEKWPEGEAAVEKLKKLDPEAGKIIAEAAAKAKAIMA
B3: d4r4_design_ppi_349_dldesign_0_cycle0_af2pred (protein)
chain: SEKEKLLEKYKETLEELRKVRKELAKEKKNLDKETFTKIANELQDARNESAYYKQQGDYKKALEAAEKALEIAKEGLKKAKEAA
B4: d4r4_design_ppi_299_dldesign_0_cycle0_af2pred (protein)
chain: KSELAKKAADETSKALSYIRAFAKYKPEKGKEIEDLLLDEEKMEEAAELAEKAAKEAETEEEKEIAKKAAEHIRKAKEYLEKLK
B5: d4r4_design_ppi_396_dldesign_0_cycle0_af2pred (protein)
chain: AEAAAFAAAKAAAAKAFAEAYEAANALLASGKYKEEAEKGKKELKELAKKLKAAKTAEEAKKVAEEAKKLAEKLKKLLEEAE
B6: d4r4_design_ppi_410_dldesign_0_cycle0_af2pred (protein)
chain: AAAAAAAQKAEMDRTVAAAERQTAILEKRLKAAGLTALADKVKAALAALKAAAEAGDYEAAKKAAAALAKAAAEAREAVAEKEVKA
B7: d4r4_design_ppi_303_dldesign_0_cycle0_af2pred (protein)
chain: MAERAAIMEEARENAIKAYEYAVKLKKIDPELGKEYMKKIDKLMKEAVEAAKDAEKAKKKAEEIKKLAEEIEKIAKEK
B8: d4r4_design_ppi_349_dldesign_0_cycle1_af2pred (protein)
chain: SEAAKYKAQYEATKKQLKETSAKLKEEKKNLSAETYKEYANKLQEARQKSTYYKAKGDYKNALAAMQEALDIAQQALAEAQKAK
B9: d4r4_design_ppi_253_dldesign_0_cycle1_af2pred (protein)
chain: MEEKKEEARRIVREAREEARKAAAESPEAALKAAEKVKERRKELEEKVDFKTAESASARFEQIIEALKIAAKKLAA
B10: d4r4_design_ppi_356_dldesign_0_cycle1_af2pred (protein)
chain: DLEEKAKEGLKKMEEEGKKNPELGKKVKELLEKGKEDGLKGVVEAAKLLTKEAGEEIKPYAAAIVHYERLKK
B11: d4r4_design_ppi_251_dldesign_0_cycle1_af2pred (protein)
chain: DSDEKAKELLEEAEKYLEEGEKLMEEGKYEEAVLLYRRAQVAALSAELSATTEELKEKAKELLKKAEEKLKEAEEALKKAEEEKK
B12: d4r4_design_ppi_338_dldesign_0_cycle1_af2pred (protein)
chain: SLNEEAKKEAEKLVEKAKKALKESPEAGEKAVKEMANKYHEYLELGVDKEVVERLRKEAKELKEEVKRKKKELEEEKLA
B13: d4r4_design_ppi_257_dldesign_0_cycle1_af2pred (protein)
chain: AEAKAAREAEFKALVEKAEAAADAAMAKATTIEEKKAILDLFNEAARHAKRGAANPETAAADLAAAKAKLAEIEAKAKA
B14: d4r4_design_ppi_253_dldesign_0_cycle0_af2pred (protein)
chain: MEELREEARRRMREARERAGEAAATSPEAAREAAEEVRRIAEELRKRVDWQTGARAEAQAEQIVEALERAAKAMEA
B15: d4r4_design_ppi_269_dldesign_0_cycle1_af2pred (protein)
chain: DVEEAREKNLEIAKKAIEEARKVAKEAEKKPEYREKAKELRKEAEELEKLAEEGKKDPLMATLAGVQGRRLLEEARKLRKELEEE
B16: d4r4_design_ppi_373_dldesign_0_cycle1_af2pred (protein)
chain: SEKEARIKEAVALMDKAAEEAAEKAKTTELANKAFRAATTAAKAAASGEDWPKGEAAVKELKKADPEAGKIIEEAAKQAAEIIA
B17: d4r4_design_ppi_265_dldesign_0_cycle1_af2pred (protein)
chain: SKEEEEAKKTKEEAEKRLKKALEEAKKLGEAEVDAVKQIVEAGKKAAAAAETPKEAAEALAKAAKTAESIIKTAKEAKKR
B18: d4r4_design_ppi_344_dldesign_0_cycle1_af2pred (protein)
chain: DPLTLAQEGLTEARYNAKDPEKALAILTATVAAGTAALAALAADPATAPLAAAGLATLARYGAKVGAEILANAKEKEA
B19: d4r4_design_ppi_394_dldesign_0_cycle1_af2pred (protein)
chain: MEIQKENDAEAGLERAKHAKEVAKKALENKPKLSLEEVAEILKKAAERAEKAAKTEEGKKLAKELKEEAKKVEAELKKAQ

Molecular target: VTCN1, Q7Z7D3
Sequence (Q7Z7D3 whole entry): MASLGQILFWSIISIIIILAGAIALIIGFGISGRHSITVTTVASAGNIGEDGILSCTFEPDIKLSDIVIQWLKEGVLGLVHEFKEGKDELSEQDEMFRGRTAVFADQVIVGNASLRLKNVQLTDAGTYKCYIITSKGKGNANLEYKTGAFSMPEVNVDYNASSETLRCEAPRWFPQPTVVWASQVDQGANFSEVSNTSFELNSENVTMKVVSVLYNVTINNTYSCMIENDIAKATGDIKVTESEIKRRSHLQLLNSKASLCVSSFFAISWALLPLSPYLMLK

Row | Binder | binding in a display sort
1 | B1 | not found
2 | B2 | not found
3 | B3 | not found
4 | B4 | not found
5 | B5 | not found
6 | B6 | not found
7 | B7 | not found
8 | B8 | not found
9 | B9 | not found
10 | B10 | not found
11 | B11 | not found
12 | B12 | not found
13 | B13 | not found
14 | B14 | not found
15 | B15 | not found
16 | B16 | not found
17 | B17 | not found
18 | B18 | not found
19 | B19 | not found
